Screens as filed in PubChem.
Only some compounds are listed: those with a hit (about 1.3% of all), similar ones and a draw of the others.
SARS 3CLpro inh = SARS-CoV 3CLpro protease inhibition; AID 1706; hit rate 0.14% among 290,000; recombinant SARS-CoV 3CLpro, quenched FRET peptide cleavage; P0C6X7; inhibition, % at 6 µM; in the data active means inhibition above about 12%
Mtb hypoxia inh = reduces hypoxia-regulated biosensor signal in M. tuberculosis | M. tuberculosis hypoxia-regulated fluorescent reporter, fluorescence | fluorescence inhibition, % (concentration not given with the values) | hit rate 0.1% among 300,000 | AID 1159583; in the data active means fluorescence inhibition mostly above about 23%, no sharp cut-off; inactive means mostly below about 17%
SSB-PriA inh = inhibitors of Klebsiella pneumoniae PriA binding to SSB C-terminal tail; AlphaScreen SSBct-PriA binding, biotinylated peptide; inhibition, % at 33 µM; hit rate 0.6% among 430,000; AID 1272365; in the data active means inhibition mostly above about 37%, no sharp cut-off; inactive means mostly below about 20%;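 further: plate controls were negative control peptide for no effect and reference peptide for full effect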
CCHFV vOTU inh = CCHFV vOTU protease inhibition. Pep-AMC fluorescence. inhibition, % at 11.5 µM. hit rate 0.55% among 370,000. AID 651958; in the data active means inhibition above about 30%; further: 0% = vehicle wells with enzyme and 100% = no enzyme wells
VHR inh abs = DUSP3 (human) phosphatase inhibition; P51452; recombinant VHR phosphatase, pNPP absorbance; hit rate 0.52% among 290,000; AID 1654; inhibition, % at 13.3 µM; in the data active means inhibition above about 50%
Target sequence (P51452 whole entry, looked up): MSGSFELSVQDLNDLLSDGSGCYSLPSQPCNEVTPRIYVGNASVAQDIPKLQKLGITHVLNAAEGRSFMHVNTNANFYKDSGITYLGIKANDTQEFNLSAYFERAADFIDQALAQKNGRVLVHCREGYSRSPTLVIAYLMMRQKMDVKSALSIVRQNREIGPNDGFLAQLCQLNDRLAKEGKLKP
The depositor's hits bear a star; i = inactive; · = not tested or not shown.

SMILES | SARS 3CLpro inh | Mtb hypoxia inh | SSB-PriA inh | CCHFV vOTU inh | VHR inh abs
O=C(Cn1ccc2ccccc2c1=O)NCCC(=O)N1CCN(c2ccccc2)CC1 | 4 | -3 | -5 | -9 | 53*
CCC(=O)N1CCN(c2ccc(-c3ccc(C)c(C)c3)nn2)CC1 | · | · | -22 | · | ·
Cc1ccc(NC(=O)C(NC2CCCc3ccccc32)c2ccccc2)c([N+](=O)[O-])c1 (stereo not given) | 1 | 20 | 46* | 14 | 4
COc1cc(NCc2ccccc2)c2ncn(C(C)C)c2c1 | · | 6 | 20 | 10 | ·
COCCn1c(SCc2ccccc2Cl)nc2c([nH]c3ccccc32)c1=O | · | · | -15 | · | ·
COc1ccc(C=C2C(=O)NC(=S)NC2=O)cc1OC | · | 6 | -2 | 14 | ·
O=C(Nc1ncn[nH]1)c1ncc(-c2ccc(Cl)cc2)o1 | · | · | 69* | · | ·
O=C(O)CCC(=O)Nc1ccc(N=Cc2ccc([N+](=O)[O-])cc2)cc1 | · | · | 10 | · | ·
CCN(CC)c1ccc(C2C(C(=O)OC)=C(C)NC(C)=C2C(=O)OC)cc1 | 0 | 12 | -16 | 30* | -13
Cc1ccc(CSc2nnc(-c3ccccn3)n2N)cc1 | -1 | 9 | -4 | -12 | 4
O=C(NCC[C@H](O)c1ccoc1)C(=O)Nc1ccc2c(c1)OCO2 | · | · | 4 | · | ·
CC(C)(C)c1nnc(N/N=C/c2cc(Br)ccc2O)n(N)c1=O | 3 | · | · | 2 | 23
O=S(=O)(c1ccccc1Br)N1CCc2oncc2C1 | · | · | -5 | · | ·
CCCN1CCCc2cc(CCNC(=O)CC)ccc21 | · | · | 52 | · | ·
CNC(=O)N(O)C1N(N=Cc2ccccc2O)C(=S)SC1(C)C (stereo not given) | · | 12 | 1 | · | ·
CN1CCN(C2CCN(Cc3ccc(O)c4ncccc34)CC2)CC1 | · | 4 | 56* | 10 | ·
CC(=O)c1ccccc1N(C(=O)c1ccco1)C(C(=O)NC1CCCC1)c1ccc(C)cc1 (stereo not given) | -3 | 2 | 1 | 8 | 51*
Cc1ccc(OCCOCCN2CCCC2)c(Br)c1 | -7 | 13 | -18 | -8 | 59*
COc1ccc(-c2noc(CSc3nc4ccsc4c(=O)n3C3CC3)n2)c(OC)c1 | · | · | -8 | · | ·
CCCN1CCN(CCCNC(=O)c2cc3c(=O)oc4ccc(C)cc4c3s2)CC1 | -8 | 8 | -8 | -13 | 50*
CN(CCO)c1ncnc2nc[nH]c12 | 2 | 8 | 104* | -2 | 21
N#Cc1c(N2CCCC2)nc(N)c2c(N)nc(N3CCCC3)cc12 | -5 | 7 | 17 | 72* | 66
COc1ccccc1OCCNC(=O)c1ccco1 | -1 | -7 | 0 | -2 | -9
O=C(NCCOc1ccc(-c2ccccn2)nn1)c1ccco1 | · | · | 116* | · | ·
CCNC(=O)N1c2ccc(OCC)cc2C(C)=CC1(C)C | 7 | 10 | 12 | -16 | 10
SMILES | SARS 3CLpro inh | Mtb hypoxia inh | SSB-PriA inh | CCHFV vOTU inh | VHR inh abs
Cc1ccc2oc(=O)c3cc(C(=O)NCCCN4CCCC(C)C4)sc3c2c1 (stereo not given) | -8 | 2 | -1 | -5 | 51*
c1ccc(Nc2nc(-c3ccccn3)cs2)nc1 | · | · | 150* | · | ·
O=S(=O)(c1ccc(F)cc1)N1CCN(S(=O)(=O)c2ccc3c(c2)OCCO3)CC1 | · | 16 | 6 | 3 | ·
CC(=NNC(=S)N1CC2CCC(CC2)C1)c1cccc(C)n1 | · | · | -10 | -13 | ·
O=C(Cc1ccc(F)cc1)Nc1cnc(N2CCN(c3ccccn3)CC2)nc1 | · | · | -9 | · | ·
O=C(Nc1ccc2c(c1)OCO2)N1CCN(c2ccc(F)cc2)CC1 | 0 | -1 | 4 | -2 | 57*
O=C(NCCCn1cccn1)c1n[nH]nc1-c1ccccc1 | · | · | -1 | · | ·
Cc1cc(C)c(S(=O)(=O)N2CCOC2CNC(=O)C(=O)NCCCn2ccnc2)c(C)c1 (stereo not given) | 2 | 1 | 50* | 3 | 5
CCc1ccc(Nc2n[n+](-c3ccccc3)c(-c3ccc(C(=O)O)cc3)s2)cc1 | -4 | 4 | -5 | 12 | 17
c1cc2c(cc1CNc1ccc(N3CCOCC3)cc1)OCO2 | · | 3 | 48* | 6 | ·
O=C(Nc1nc2c(s1)CCCC2)C1CCN(c2ccc(-n3cccn3)nn2)CC1 | · | · | 48* | · | ·
COc1ccccc1-c1ccc(N2CCC[C@H](C(=O)Nc3ccccc3C(N)=O)C2)nn1 | · | · | -19 | · | ·
COc1ccc(C)cc1S(=O)(=O)NCCc1ccc2c(c1)CCCN2C | · | · | 65* | · | ·
